Reference: the supplement of paper PMC10849652
Of roughly 8,800 targets only a part is listed; those with a hit were picked by preference. About 0.5% of all pairs of compound and target were hits.

What was measured:
Experiment in all cases: log2 fold change, soluble protein after heating vs DMSO (PISA); higher = thermal stabilisation; K562 lysate, 10 uM; active = over 0.2 and 3.5 SD of the protein, either way, in both replicates (recomputed)
[1] = compound: C1=CC=C(C=C1)[C@H](COC2=CC3=C(C=C2)NC(=O)N3)NC(=O)C4=CC=CN(C4=O)CC5=CC(=C(C=C5)F)F
Summary of the method: (§1)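 Dounce homogenisation of K562 pellets in PBS pH 7.4 with 1 mM MgCl2 produced a crude extract, used at 1 mg/mL protein. Exposure to 10 μM compound lasted 30 min, and aliquots were then heated for 3 min across 48°C-58°C, pooled and brought to 0.5% NP-40 at 4°C. The supernatant after 21,000xg for 90 min was quantified by TMTpro 16plex LC-MS/MS with channel sums equalised. Duplicate values are given as log-two fold change in thermal stability relative to solvent controls.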

[2] = compound: CC1=C(SC2=C1C(=N[C@H](C3=NN=C(N32)C)CC(=O)N)C4=CC=C(C=C4)Cl)C
Summary of the method: as §1

[3] = compound: CC1=C2C(=CC=C1)N=C(N(C2=O)C3=CC=CC=C3C)CN4C=NC5=C(N=CN=C54)N
Summary of the method: as §1

[4] = compound: Cc1sc2c(c1C)C(c1ccc(Cl)cc1)=N[C@@H](CC(=O)OC(C)(C)C)c1nnc(C)n1-2
Summary of the method: as §1

[5] = compound: c1ccc([C@@H]2C[C@H]2NC2CCNCC2)cc1
Summary of the method: as §1

Measured: log2 fold change

DIAPH1 (UniProt O60610)
inactive: [1] -0.005 | [2] 0.013 | [3] 0.015 | [4] 0.007 | [5] 0.023

DNAAF5 (UniProt Q86Y56)
inactive: [1] -0.054 | [2] 0.038 | [3] -0.005 | [4] 0.016 | [5] 0.064

CLASP2 isoform 3 (UniProt O75122)
inactive: [1] 0.002 | [2] -0.028 | [3] 0.079 | [4] -0.003 | [5] -0.061

CHEK1 (UniProt O14757)
Chain of UniProt O14757 (O14757 whole entry, looked up): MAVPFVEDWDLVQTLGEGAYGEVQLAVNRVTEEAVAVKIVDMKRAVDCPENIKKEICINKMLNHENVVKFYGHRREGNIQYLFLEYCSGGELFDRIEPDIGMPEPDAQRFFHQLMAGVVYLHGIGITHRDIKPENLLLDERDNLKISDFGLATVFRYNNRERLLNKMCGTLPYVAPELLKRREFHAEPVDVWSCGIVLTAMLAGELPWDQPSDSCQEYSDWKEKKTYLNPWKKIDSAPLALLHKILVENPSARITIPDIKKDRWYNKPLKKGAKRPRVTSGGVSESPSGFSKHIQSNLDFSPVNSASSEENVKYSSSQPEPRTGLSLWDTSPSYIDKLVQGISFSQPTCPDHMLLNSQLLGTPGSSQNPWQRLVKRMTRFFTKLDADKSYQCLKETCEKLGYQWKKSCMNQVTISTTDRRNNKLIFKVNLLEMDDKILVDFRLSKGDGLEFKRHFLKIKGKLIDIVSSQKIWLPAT
inactive: [1] 0.025 | [2] 0.021 | [3] 0.006 | [4] -0.04 | [5] 0

CSNK2A1 (UniProt P68400)
Chain of UniProt P68400 (P68400 whole entry, looked up): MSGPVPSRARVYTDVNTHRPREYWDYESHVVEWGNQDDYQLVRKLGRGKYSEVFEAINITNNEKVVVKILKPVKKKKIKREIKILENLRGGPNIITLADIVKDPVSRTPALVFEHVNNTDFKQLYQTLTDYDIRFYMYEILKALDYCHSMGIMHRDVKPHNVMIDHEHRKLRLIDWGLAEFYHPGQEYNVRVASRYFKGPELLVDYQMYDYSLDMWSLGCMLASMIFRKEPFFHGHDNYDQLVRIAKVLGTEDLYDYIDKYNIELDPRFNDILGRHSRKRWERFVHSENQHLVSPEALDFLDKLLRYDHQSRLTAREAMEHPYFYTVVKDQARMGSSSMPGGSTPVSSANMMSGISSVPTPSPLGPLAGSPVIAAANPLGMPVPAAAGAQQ
inactive: [1] -0.004 | [2] 0.012 | [3] -0.119 | [4] 0.034 | [5] 0.005

CIB1 (UniProt Q99828)
Chain of UniProt Q99828 (Q99828 whole entry, looked up): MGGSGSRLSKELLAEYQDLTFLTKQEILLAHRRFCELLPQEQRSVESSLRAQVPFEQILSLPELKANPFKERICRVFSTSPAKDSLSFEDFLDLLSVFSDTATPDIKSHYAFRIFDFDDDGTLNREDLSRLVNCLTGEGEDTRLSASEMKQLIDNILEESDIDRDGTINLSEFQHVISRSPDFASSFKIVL
active: [2] -0.272
inactive: [1] -0.128 | [3] -0.039 | [4] 0.023 | [5] 0.03

CSPP1 (UniProt Q1MSJ5)
Chain of UniProt Q1MSJ5 (Q1MSJ5 whole entry, looked up): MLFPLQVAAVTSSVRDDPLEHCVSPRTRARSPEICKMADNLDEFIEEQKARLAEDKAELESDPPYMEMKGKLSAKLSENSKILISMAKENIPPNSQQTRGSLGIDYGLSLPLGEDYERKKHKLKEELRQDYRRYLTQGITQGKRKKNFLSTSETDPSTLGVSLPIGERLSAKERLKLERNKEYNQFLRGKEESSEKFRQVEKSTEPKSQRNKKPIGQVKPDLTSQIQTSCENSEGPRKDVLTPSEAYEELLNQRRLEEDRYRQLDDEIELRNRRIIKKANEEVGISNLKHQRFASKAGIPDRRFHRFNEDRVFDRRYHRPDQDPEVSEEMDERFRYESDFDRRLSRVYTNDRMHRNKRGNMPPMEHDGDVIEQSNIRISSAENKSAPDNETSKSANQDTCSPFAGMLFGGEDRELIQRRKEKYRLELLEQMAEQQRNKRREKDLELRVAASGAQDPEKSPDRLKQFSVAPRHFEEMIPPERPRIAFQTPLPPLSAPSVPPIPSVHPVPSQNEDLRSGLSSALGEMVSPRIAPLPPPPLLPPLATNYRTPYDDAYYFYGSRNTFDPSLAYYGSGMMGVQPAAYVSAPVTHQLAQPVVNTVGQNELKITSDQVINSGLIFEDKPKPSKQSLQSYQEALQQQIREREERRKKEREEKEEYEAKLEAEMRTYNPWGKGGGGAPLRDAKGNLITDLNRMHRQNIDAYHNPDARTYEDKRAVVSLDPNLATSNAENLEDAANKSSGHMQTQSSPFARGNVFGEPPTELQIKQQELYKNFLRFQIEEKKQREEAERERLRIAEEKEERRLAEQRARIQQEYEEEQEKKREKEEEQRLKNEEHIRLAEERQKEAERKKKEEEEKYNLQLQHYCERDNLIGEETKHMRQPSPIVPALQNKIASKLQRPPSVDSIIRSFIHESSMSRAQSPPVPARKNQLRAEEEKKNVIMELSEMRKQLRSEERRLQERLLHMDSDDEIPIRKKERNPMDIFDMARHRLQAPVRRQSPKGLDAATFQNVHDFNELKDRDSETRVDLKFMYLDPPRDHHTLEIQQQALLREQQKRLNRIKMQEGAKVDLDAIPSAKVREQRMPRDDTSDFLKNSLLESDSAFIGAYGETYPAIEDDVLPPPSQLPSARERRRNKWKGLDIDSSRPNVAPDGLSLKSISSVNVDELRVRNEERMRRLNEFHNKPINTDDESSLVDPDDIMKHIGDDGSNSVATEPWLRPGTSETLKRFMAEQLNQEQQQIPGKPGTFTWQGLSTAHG
inactive: [1] -0.082 | [2] 0.001 | [3] 0.051 | [4] -0.008 | [5] -0.028

CLUH, A0A494C0R8
inactive: [1] 0.014 | [2] 0.118 | [3] 0.133 | [4] -0.116 | [5] 0.132

CTNND1 isoform 3 (UniProt O60716)
Chain of UniProt O60716 (O60716 whole entry, looked up): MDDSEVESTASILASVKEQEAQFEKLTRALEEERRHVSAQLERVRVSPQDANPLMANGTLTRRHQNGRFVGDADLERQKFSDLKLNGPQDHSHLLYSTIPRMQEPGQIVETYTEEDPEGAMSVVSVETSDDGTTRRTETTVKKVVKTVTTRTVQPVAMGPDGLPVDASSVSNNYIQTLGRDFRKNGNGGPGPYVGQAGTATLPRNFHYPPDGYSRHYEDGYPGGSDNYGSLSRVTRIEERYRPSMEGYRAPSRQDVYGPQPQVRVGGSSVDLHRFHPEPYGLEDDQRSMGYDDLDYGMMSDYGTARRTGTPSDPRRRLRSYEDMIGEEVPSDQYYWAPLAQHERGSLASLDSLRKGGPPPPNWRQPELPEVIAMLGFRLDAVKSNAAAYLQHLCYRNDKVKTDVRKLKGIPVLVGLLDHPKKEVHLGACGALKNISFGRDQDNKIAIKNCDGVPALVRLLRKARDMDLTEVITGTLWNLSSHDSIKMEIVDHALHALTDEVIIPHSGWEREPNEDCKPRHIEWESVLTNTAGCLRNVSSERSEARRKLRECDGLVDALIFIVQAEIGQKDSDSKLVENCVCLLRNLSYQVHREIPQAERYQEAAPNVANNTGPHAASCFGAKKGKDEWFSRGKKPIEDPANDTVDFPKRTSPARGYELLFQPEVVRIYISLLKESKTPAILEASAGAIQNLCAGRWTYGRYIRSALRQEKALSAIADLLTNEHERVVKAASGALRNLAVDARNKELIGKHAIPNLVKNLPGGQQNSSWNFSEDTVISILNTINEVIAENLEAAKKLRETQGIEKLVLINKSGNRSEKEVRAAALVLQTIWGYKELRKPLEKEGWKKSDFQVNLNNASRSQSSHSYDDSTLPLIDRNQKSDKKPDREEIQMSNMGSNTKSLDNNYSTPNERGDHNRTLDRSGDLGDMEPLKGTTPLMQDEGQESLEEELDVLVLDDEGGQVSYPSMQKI
inactive: [1] -0.021 | [2] 0.035 | [3] 0.058 | [4] 0.036 | [5] 0.028

DNM2 (UniProt P50570)
inactive: [1] -0.01 | [2] 0.038 | [3] 0.035 | [4] 0.05 | [5] 0.057

CKAP2 (UniProt Q8WWK9)
inactive: [1] 0.052 | [2] 0.066 | [3] 0.001 | [4] -0.003 | [5] -0.021

CHURC1 isoform 2 (UniProt Q8WUH1)
Chain of UniProt Q8WUH1 (Q8WUH1 whole entry, looked up): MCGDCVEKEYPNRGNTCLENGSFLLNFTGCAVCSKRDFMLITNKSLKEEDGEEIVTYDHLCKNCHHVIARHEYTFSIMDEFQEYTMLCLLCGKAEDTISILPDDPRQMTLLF
inactive: [1] 0.045 | [2] -0.05 | [3] -0.046 | [4] -0.014 | [5] -0.063

DDX54 isoform 2 (UniProt Q8TDD1)
inactive: [1] -0.131 | [2] 0.041 | [3] 0.09 | [4] 0.052 | [5] 0.008

DBF4 (UniProt Q9UBU7)
Chain of UniProt Q9UBU7 (Q9UBU7 whole entry, looked up): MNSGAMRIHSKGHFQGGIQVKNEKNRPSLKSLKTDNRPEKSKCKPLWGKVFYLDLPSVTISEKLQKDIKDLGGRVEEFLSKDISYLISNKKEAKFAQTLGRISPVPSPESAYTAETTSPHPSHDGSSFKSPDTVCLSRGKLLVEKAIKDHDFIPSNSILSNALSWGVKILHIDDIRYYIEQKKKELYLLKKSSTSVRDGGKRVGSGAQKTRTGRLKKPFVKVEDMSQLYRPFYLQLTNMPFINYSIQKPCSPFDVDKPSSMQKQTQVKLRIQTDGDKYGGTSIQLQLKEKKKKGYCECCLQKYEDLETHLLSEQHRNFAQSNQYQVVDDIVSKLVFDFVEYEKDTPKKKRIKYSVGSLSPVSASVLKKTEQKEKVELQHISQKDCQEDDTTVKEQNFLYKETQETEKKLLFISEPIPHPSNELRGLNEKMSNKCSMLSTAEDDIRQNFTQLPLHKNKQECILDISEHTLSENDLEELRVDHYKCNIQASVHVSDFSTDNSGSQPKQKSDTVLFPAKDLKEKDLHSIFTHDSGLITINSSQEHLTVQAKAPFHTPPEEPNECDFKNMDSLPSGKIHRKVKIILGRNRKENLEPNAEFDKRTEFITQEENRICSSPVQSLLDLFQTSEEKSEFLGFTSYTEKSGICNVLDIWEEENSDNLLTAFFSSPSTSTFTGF
inactive: [1] 0.073 | [2] 0.002 | [3] 0.071 | [4] 0.113 | [5] 0.078

DDX4 (UniProt Q9NQI0)
Chain of UniProt Q9NQI0 (Q9NQI0 whole entry, looked up): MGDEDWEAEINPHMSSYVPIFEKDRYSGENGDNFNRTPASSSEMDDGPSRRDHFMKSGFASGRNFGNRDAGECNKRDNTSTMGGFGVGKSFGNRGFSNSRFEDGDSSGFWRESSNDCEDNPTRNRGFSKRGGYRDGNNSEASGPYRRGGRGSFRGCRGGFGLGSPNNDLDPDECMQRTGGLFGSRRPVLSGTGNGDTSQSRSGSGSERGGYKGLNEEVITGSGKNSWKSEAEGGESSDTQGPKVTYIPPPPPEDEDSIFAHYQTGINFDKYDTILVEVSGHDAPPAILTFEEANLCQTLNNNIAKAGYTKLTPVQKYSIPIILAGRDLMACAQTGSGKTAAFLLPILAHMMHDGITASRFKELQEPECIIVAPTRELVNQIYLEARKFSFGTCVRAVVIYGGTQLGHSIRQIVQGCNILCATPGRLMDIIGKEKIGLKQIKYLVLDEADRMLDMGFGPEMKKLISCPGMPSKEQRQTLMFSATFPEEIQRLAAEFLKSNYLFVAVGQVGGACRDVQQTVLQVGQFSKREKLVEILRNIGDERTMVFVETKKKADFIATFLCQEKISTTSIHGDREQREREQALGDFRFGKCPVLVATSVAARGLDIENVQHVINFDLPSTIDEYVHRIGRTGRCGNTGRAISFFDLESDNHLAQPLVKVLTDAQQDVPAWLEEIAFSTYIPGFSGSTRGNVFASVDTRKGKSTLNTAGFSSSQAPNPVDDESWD
inactive: [1] -0.047 | [2] 0.007 | [3] -0.004 | [4] 0.049 | [5] -0.265
